One assay has as its target Albumin (Bos taurus) (UniProt P02769). Put plainly: bovine serum albumin binders on microarray, profiling panel, artefact control for SMM control protein annotation, biochemical, small-molecule microarray, Alexa647 label, 635/667 nm fluorescence (AID 1118).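 Note: score merges 667 nm emission intensity and signal-to-noise per printed compound spot.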 Particulars: BSA-A647 binding, fluorescence 635 nm, higher = more signal.
A short description of assay [1]: small-molecule microarray binders of probe aXIP, primary screen, biochemical, NeuroSMM set, 635/667 nm fluorescence (AID 1119).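 Note: probe is the protein aXip251-270 applied at 1 µg/mL to compound-printed slides; binding of probe to printed compounds measured as 667 nm fluorescence plus signal to noise.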 Particulars: higher = more signal, called active from +8 up or from −8 down.
Assay [2] can be described thus: small-molecule binders of probe aNOTCH3, primary screen, biochemical, small-molecule microarray, 635/667 nm fluorescence (AID 1120).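 Note: probe is a biotin-tagged antibody raised against NOTCH3 rather than NOTCH3 protein; score merges spot fluorescence near 667 nm with spot signal to noise.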 Particulars: higher = more signal.
The nature of assay [3]: small-molecule binders of probe aNOTCH2, primary screen, biochemical, small-molecule microarray, 635/667 nm fluorescence (AID 1121).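 Note: score merges feature fluorescence read at 667 nm with its signal to noise.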 Particulars: higher = more signal.
For assay [4], the target named is Carbonic anhydrase 2 (Homo sapiens) (UniProt P00918). The experiment in a line: CAII small-molecule binders, profiling panel, biochemical, small-molecule microarray, Alexa647-labelled CAII (AID 1122). Particulars: CAII-A647 binding fluorescence, higher = more signal.
Assay [5] in a line: COS7 lysate on small-molecule microarray, probe aHis, 635 nm (AID 1123).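 Note: z-score combines 667nm fluorescence intensity with signal-to-noise per printed compound spot.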 Particulars: COS7 cell lysate, fluorescence, higher = more signal.
Assay [6] in a line: compound binding in COS7 lysate, probe aLAP1, primary screen, cell lysate, small-molecule microarray (AID 1124).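 Note: lysate comes from COS7 cells expressing LAP1 and is applied at 0.3 µg/mL; score merges spot fluorescence near 667 nm with signal-to-noise over triplicate slides.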 Particulars: probe aLAP1, fluorescence, higher = more signal.
In another assay the test system is Sam68 (KHDRBS1). Put plainly: Sam68 small-molecule binders, primary screen, biochemical, small-molecule microarray, 635 nm fluorescence (AID 1125).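 Note: score merges 667 nm channel intensity with signal to noise over triplicate slides.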 Particulars: small-molecule microarray binding, higher = more signal.
The test system of assay [7] is Chordin-like protein 2 (CHRDL2). Put plainly: CHRDL2 small-molecule binders, primary screen, biochemical, small-molecule microarray, 635 nm fluorescence (AID 1126).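 Note: printed compound slides probed with Chrdl2 protein at 4 µg/mL for 1 h at 4 C; score merges 667 nm emission intensity with signal to noise over three replicate slides.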 Particulars: small-molecule microarray binding, fluorescence 635 nm; higher = more signal.
For assay [8], the target named is Concanavalin-A (Canavalia ensiformis) (UniProt P02866). Put plainly: ConA small-molecule binders, primary screen, artefact control for SMM control protein annotation, biochemical, small-molecule microarray, Alexa647 label, 635 nm (AID 1127).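 Note: z combines 667 nm emission intensity with signal-to-noise across three replicate slides.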 Particulars: ConA-A647 binding fluorescence, higher = more signal.
Sequence of Concanavalin-A (Canavalia ensiformis) (P02866 whole entry, looked up): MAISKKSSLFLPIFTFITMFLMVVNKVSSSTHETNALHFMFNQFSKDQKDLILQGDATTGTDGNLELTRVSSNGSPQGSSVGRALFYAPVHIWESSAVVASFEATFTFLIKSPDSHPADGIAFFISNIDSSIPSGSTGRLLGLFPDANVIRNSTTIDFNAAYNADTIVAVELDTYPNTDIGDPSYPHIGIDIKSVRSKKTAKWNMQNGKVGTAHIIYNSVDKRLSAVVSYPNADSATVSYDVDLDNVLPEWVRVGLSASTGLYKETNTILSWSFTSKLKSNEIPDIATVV
Assay [9] in a line: anti-His antibody binders, primary screen, artefact control for SMM control protein annotation, biochemical, small-molecule microarray, 635 nm fluorescence (AID 1128).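 Note: score merges feature fluorescence with signal-to-noise for each printed compound spot.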 Particulars: anti-His Alexa647 antibody binding, higher = more signal.
The subject of assay [10] is Human papillomavirus type 1a E7 protein (residues 1-88). The experiment in a line: HPV1a E7 small-molecule binders, primary screen, biochemical, small-molecule microarray, residues 1-88, 635 nm (AID 1129). Particulars: small-molecule microarray binding, fluorescence 635 nm; higher = more signal.
The target of assay [11] is Focal adhesion kinase 1 (Homo sapiens) (UniProt Q05397). The experiment in a line: small-molecule microarray binders of FAK, primary screen, biochemical, 635/667 nm fluorescence, BSA, DTT (AID 1130).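 Note: composite of spot emission at 667 nm and signal to noise over triplicate slides.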 Particulars: PTK2 binding, 635 nm fluorescence, higher = more signal.
Sequence of Focal adhesion kinase 1 (Homo sapiens) (Q05397 whole entry, looked up): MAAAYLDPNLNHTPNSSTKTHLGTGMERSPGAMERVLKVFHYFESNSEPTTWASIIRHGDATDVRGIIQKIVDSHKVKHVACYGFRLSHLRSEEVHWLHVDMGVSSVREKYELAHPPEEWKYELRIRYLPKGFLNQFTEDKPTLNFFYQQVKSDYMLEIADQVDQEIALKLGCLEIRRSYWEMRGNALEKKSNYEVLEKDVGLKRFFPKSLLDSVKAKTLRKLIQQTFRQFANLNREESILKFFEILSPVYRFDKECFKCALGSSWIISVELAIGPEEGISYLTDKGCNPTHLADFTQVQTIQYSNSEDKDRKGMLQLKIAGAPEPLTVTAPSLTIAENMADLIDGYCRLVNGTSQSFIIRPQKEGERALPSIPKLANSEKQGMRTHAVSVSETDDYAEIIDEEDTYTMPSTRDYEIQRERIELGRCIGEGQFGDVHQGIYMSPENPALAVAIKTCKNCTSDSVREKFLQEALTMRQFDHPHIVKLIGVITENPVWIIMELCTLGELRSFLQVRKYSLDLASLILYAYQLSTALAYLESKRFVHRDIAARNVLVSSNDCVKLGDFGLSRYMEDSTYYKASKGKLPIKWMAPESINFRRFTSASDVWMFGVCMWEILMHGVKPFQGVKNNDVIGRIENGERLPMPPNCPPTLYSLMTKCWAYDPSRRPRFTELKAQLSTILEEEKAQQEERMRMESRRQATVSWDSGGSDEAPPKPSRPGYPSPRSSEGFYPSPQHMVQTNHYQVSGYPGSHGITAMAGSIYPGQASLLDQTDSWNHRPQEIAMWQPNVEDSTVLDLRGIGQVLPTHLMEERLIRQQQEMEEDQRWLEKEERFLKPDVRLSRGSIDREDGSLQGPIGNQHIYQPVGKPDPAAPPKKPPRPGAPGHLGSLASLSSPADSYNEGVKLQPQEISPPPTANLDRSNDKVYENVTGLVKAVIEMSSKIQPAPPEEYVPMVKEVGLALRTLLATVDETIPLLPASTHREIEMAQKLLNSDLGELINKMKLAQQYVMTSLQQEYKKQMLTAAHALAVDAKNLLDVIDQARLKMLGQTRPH
Assay [12] relates to Fibrinogen (Alexa647-labelled). Put plainly: fibrinogen binders on compound microarrays, profiling panel, artefact control for SMM control-protein annotation, biochemical, small-molecule microarray, 635/667 nm fluorescence (AID 1131).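 Note: z-score merges 667 nm fluorescence with per-spot signal-to-noise over triplicate slides.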 Particulars: fibrinogen-A647 binding fluorescence, higher = more signal.
The target in assay [13] is Follistatin (Homo sapiens) (UniProt P19883). Put plainly: follistatin binders on small-molecule microarrays, primary screen, biochemical, small-molecule microarray, 635/667 nm fluorescence (AID 1132). Particulars: FST binding, 635 nm fluorescence, higher = more signal.
Sequence of Follistatin (Homo sapiens) (P19883 whole entry, looked up): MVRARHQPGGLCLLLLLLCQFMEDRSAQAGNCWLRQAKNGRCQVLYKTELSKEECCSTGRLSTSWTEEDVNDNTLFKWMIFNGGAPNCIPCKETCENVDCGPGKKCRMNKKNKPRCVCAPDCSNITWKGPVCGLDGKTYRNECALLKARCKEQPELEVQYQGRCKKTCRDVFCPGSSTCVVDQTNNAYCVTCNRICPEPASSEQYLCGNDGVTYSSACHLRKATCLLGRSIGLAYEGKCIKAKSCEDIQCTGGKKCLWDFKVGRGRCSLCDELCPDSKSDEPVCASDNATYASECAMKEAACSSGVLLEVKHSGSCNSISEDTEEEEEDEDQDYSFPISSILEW
Assay [14] addresses Fibroblast growth factor 2 (Homo sapiens) (UniProt P09038). Put plainly: FGF2 binders on small-molecule microarrays, primary screen, biochemical, small-molecule microarray, 635/667 nm fluorescence (AID 1133). Particulars: small-molecule microarray binding, FGF2, fluorescence 635/667; higher = more signal.
A short description of assay [15]: mitochondrial membrane potential change in A549 cells, profiling panel, cell-based, JC-1 fluorescence, basal, 24 h, 100 nL (AID 1138).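 Note: A549 lung adenocarcinoma cells under basal conditions with no added stimulus; test concentration not given here.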 Particulars: higher = more signal.
The next assay concerns Lefty1. Put plainly: Lefty1 binders on small-molecule microarrays, primary screen, biochemical, small-molecule microarray, 635/667 nm fluorescence (AID 1139). Particulars: small-molecule microarray binding, fluorescence 635/667; higher = more signal.
Assay [16] has as its system wheat germ agglutinin (Triticum aestivum), Alexa647-labelled. The experiment in a line: wheat germ agglutinin binders on compound microarrays, profiling panel, artefact control for SMM control-protein annotation, biochemical, small-molecule microarray, 635/667 nm fluorescence (AID 1140).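 Note: score merges 667 nm feature emission with signal to noise over triplicate slides.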 Particulars: WGA-A647 binding, 635 nm fluorescence, higher = more signal.
Assay [17] addresses Luciferin 4-monooxygenase (Photinus pyralis) (UniProt P08659). Put plainly: firefly luciferase enzyme inhibitors, primary screen, biochemical, luminescence, purified enzyme, 2006 set (AID 1141).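 Note: cell-free assay with purified firefly luciferase at 100 ng per well in PBS; test concentration not given here.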 Particulars: SteadyGlo luminescence, 30 min, higher = more signal, called active from +8 up or from −8 down.

This passage reports composite z-score, composite Z-score and z-score results from PubChem BioAssay.

Calls of active or inactive are those of the source.

Sequence of Fibroblast growth factor 2 (Homo sapiens) (P09038 whole entry, looked up): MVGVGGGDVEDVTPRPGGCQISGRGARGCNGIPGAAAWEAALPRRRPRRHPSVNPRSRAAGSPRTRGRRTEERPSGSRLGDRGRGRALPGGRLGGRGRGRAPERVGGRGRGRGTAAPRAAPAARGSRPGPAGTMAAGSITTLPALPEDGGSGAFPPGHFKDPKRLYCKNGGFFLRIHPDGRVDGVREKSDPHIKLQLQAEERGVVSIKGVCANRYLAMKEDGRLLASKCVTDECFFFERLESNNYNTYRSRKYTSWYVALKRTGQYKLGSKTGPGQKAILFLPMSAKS
Sequence of Luciferin 4-monooxygenase (Photinus pyralis) (P08659 whole entry, looked up): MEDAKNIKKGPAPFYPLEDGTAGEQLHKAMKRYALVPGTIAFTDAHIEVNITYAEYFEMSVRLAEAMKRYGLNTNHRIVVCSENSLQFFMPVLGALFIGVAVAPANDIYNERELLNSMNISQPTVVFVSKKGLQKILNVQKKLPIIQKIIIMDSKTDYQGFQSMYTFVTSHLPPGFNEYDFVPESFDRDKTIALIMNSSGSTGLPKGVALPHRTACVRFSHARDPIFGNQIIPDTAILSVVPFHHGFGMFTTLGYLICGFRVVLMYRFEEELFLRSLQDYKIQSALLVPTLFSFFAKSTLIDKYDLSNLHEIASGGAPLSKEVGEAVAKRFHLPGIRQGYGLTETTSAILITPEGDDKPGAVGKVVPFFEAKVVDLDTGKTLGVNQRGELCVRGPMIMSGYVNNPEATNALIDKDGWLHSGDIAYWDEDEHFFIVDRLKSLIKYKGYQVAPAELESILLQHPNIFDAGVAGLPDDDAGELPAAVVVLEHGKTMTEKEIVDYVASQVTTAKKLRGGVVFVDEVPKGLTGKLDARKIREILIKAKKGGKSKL
Sequence of Albumin (Bos taurus) (P02769 whole entry, looked up): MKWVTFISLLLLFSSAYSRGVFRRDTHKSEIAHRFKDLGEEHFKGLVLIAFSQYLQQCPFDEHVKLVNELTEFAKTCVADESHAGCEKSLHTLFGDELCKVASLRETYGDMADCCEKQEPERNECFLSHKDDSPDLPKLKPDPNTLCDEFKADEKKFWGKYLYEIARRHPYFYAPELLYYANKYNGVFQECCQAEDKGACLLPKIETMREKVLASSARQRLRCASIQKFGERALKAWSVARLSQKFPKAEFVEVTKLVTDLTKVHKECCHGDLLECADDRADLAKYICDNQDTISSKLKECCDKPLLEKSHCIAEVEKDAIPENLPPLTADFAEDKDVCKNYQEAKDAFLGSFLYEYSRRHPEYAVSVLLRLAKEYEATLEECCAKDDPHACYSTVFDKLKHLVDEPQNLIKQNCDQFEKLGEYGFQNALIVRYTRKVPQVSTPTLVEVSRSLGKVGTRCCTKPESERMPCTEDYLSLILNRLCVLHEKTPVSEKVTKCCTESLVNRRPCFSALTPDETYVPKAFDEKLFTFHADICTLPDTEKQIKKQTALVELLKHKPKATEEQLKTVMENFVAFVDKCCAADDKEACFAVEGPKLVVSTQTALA

Consider `C=CCOC(=O)[C@H]1[C@@H]2C(=O)O[C@@H](c3ccccc3)[C@@H](c3ccccc3)N2[C@@H](c2ccc(OCCOC(=O)[C@@H]3C[C@@H]4C(=O)N[C@@H](CCCCN(C)C)C(=O)N4[C@@H]3c3ccc(O)cc3)cc2)[C@]12C(=O)Nc1ccccc12`, for which the composite z-score with Albumin (Bos taurus) was -0.568; in [2], 0.137; in [3] it was 0.0002; in assay [4] it was 0.297; in [5], 2.58; in [6], 0.949. Also, the composite z-score with Sam68 (KHDRBS1) came to 1.31; in [7] it was 1.44; in assay [8], 1.14; in [9], 1.57; in assay [10], 1.14; in assay [11], 0.0515. Besides, the composite z-score in assay [12] was determined as 0.503; in assay [13], 1.38; in assay [14] it was 1.48; with Lefty1, 1.54; in [16], 0.382. Besides, the composite Z-score in [1] was 0.685 (inactive). Further, the z-score in [15] is -1.49; in assay [17], -3.27 (inactive).

With `CC(C)(C)N1CC=CC23O[C@@H]4C=CCOC(=O)[C@@H]4[C@H]2C(=O)N(CCCCCCO)[C@@H]3C1=O` (stereo not given in full), the composite z-score was 0.277 with Albumin (Bos taurus); -0.359 in assay [2]; -0.112 in assay [3]; 0.879 in [4]; -0.112 in assay [5]; 0.483 in assay [6]. Also, the composite z-score in the assay on Sam68 (KHDRBS1) was -0.551; in assay [7], -0.677; in [8], -0.375; in [9], 0.184; in assay [10], -0.184; in assay [11], 0.527. In addition, the composite z-score in [12] is -1.52; in assay [13], -1.42; in assay [14], -0.877; in the assay with Lefty1, -0.447; in assay [16], 0.132. The composite Z-score in [1] was 0.395 (inactive). Besides, the z-score was -0.12 in assay [15] and -0.234 (inactive) in assay [17].

On to `O=C1C2C=CC(C(O)c3ccc(Br)cc3)N(Nc3ccccc3F)C2C(=O)N1c1ccccc1` (stereo not given), for which the composite z-score with Albumin (Bos taurus) is 0.826; in [2], -0.038; in assay [3], -0.126; in assay [4] it was 0.762; in [5], 1.58; in assay [6], 0.358. Besides, the composite z-score was 0.68 in the assay on Sam68 (KHDRBS1); 0.0957 in [7]; 0.667 in assay [8]; 2.57 in assay [9]; 0.992 in assay [10]; -0.312 in assay [11]. The composite z-score is 0.967 in [12]; 0.0288 in assay [13]; -0.265 in assay [14]; -0.107 in the assay on Lefty1; 0.672 in [16]. The composite Z-score in [1] is 0.0051 (inactive). Moreover, the z-score in assay [15] is 0.147; in [17], 1.71 (inactive).

Regarding `COCCCNC(=O)[C@]1(CCS(=O)(=O)c2ccccc2)N=C(c2ccc(OCCCO)cc2)O[C@@H]1c1ccccc1N=[N+]=[N-]`, the composite z-score in the assay with Albumin (Bos taurus) is 1.02; in assay [2], 0.486; in [3], -0.143; in assay [4] it was 0.569; in assay [5], 2.39; in assay [6], 0.371. Also, the composite z-score in the assay on Sam68 (KHDRBS1) is 1.31; in [7], -0.71; in assay [8], 1.18; in assay [9], 2.09; in assay [10], 1.22; in [11] it was -0.0436. Further, the composite z-score is 0.996 in assay [12]; 0.794 in [13]; -0.138 in [14]; -0.279 in the assay with Lefty1; 1.13 in assay [16]. Moreover, in assay [1], the composite Z-score is 0.778 (inactive). In addition, the values for the z-score in assay [15] and in assay [17] were 0.789 and -10.1 (active), respectively.

`CCCC[C@@H]1C[C@H]1[C@@H](NC(=O)c1cccs1)c1ccc(C(F)(F)F)cc1`: the composite z-score in the assay with Albumin (Bos taurus) was -0.999; in assay [2], 0.0026; in [3], -0.0859; in [4] it was -0.195; in assay [5] it was -0.559; in assay [6] it was 0.0126. For the same compound, the composite z-score with Sam68 (KHDRBS1) is -0.154; in [7], 0.149; in assay [8] it was -0.162; in assay [9], 0.904; in assay [10], -0.654; in [11], -0.0276. In addition, the composite z-score was -0.364 in assay [12]; 0.301 in assay [13]; -0.38 in assay [14]; 0.222 in the assay on Lefty1; -0.945 in assay [16]. In assay [1], the composite Z-score was -0.496 (inactive). The z-score is 0.503 in [15] and 1.2 (inactive) in [17].
